GPR151 activ: human GPR151 activation. Q8TDV0. PathHunter beta-arrestin GPR151 cells, luminescence. activation, % at 11.2 µM. 650,000 compounds, 1% hits; in the data active means activation above about 4.9%;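 further: 0% = median of compound wells and 100% = cells with positive control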
MITF inh: human MITF inhibition, primary screen; AlphaScreen MITF homodimerization, bead proximity signal; 650,000 compounds, 0.91% hits; inhibition, % at 2.6 µM; in the data active means inhibition above about 50%;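 further: 0% = vehicle wells with protein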
TEAD-YAP block: TEAD-YAP interaction inhibition; HEK-TIYL cells, TEAD-Gal4/YAP UAS-luciferase luminescence; inhibition, % at 9.12 µM; 640,000 compounds, 1.4% hits; in the data active means inhibition above about 32%;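 further: 0% = median of test compound wells and 100% = reference inhibitor wells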
FBW7 act: activators of human E3 ligase FBW7; Q969H0; normalized activity (activation), % at 26.1 µM; AlphaScreen FBW7–phospho-cyclin E peptide binding, activator screen; 650,000 compounds, 0.13% hits; in the data active means normalized activity above about 1.9%;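 further: purified mutant Fbw7 with reduced substrate affinity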
Target sequence (Q969H0 whole entry, looked up): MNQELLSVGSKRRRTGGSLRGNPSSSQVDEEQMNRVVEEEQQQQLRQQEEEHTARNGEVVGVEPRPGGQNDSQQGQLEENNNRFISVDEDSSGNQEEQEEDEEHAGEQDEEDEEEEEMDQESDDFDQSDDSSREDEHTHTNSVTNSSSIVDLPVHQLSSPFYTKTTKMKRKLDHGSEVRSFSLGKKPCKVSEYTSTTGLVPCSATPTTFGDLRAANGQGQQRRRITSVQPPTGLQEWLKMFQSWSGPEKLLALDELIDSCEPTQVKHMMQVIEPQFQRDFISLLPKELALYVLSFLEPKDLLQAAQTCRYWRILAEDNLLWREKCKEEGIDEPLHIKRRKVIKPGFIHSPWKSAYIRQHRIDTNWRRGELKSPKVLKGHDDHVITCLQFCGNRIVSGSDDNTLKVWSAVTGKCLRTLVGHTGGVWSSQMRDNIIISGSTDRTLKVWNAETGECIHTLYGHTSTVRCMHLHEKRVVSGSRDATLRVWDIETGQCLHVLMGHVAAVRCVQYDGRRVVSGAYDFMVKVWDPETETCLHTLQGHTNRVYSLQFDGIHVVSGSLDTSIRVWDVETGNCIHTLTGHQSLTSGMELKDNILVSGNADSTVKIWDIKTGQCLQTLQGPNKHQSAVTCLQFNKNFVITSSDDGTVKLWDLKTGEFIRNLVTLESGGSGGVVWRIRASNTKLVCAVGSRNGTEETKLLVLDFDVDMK
* hit, by the source's call; . = no result shown; ! = a repeat was not active. Rows were chosen to be rich in hits. Some 3.4% of all compounds tested hit in one or more screens of this group.

SMILES	GPR151 activ	MITF inh	TEAD-YAP block	FBW7 act
CC(C)Oc1nc(-c2ccccc2Cl)nc2ccccc12	1	1	4	0
Cc1ccc(CCC(=O)Nc2ncc(Cc3ccc(Cl)cc3)s2)o1	4	1	57*	0
CCN1C(=O)N(CC)C(NNC(N)=S)C1NNC(N)=S (stereo unspecified)	1	-9	90*	0
O=C(Oc1cccc(NC(=O)c2ccccc2Cl)c1)c1cccc(S(=O)(=O)N2CCCCC2)c1	3	-6	54*	0
FC(F)(F)C1=Nc2cc(Cl)c(Cl)cc2N=C(c2cccs2)C1	0	-6	37*	0
Cc1ccc(C)c(N2CCN(C(=O)c3ccc(S(=O)(=O)CC4CCCO4)c([N+](=O)[O-])c3)CC2)c1 (stereo unspecified)	1	20	14	0
O=C(Nc1ccc(F)cc1)c1cnc(N2CCN(c3ccccn3)CC2)c2ccccc12	0	17	0	0
O=C(Cc1ccc(F)cc1)Nc1cc(Nc2ccccc2CO)c(C(F)(F)F)cn1	-2	3	62*	0
O=C(CN1CCSCC1)N/N=C/c1cccc(O)c1	0	48	5	0
C/C(=N\N=C(/N)SC1CC(=O)N(c2ccccc2)C1=O)c1ccc(Cl)cc1 (stereo unspecified)	0	2	17	0
CCN(c1ccccc1)S(=O)(=O)c1ccc(C(=O)Nc2ccc(C(C)=O)cc2)cc1	3	8	7	2.3*
c1cc(-n2cnc3c(Nc4ccc(N5CCOCC5)cc4)nc(N4CCC(N5CCOCC5)CC4)nc32)cs1	-3	8	37*	0
COc1cc(NC(=O)[C@H]2CNC[C@@H]2c2ccccc2)ccc1-c1cn[nH]c1	5	5	2	0
C[C@H](CCC(=O)O)[C@H]1CC[C@H]2[C@@H]3[C@@H](O)C[C@@H]4C[C@H](O)CCC4(C)[C@H]3CCC12C (stereo partly specified)	4	-12	.	0
CCN(CC)c1ccc2cc(C(=O)Nc3cccc(C)c3)c(=N)oc2c1	0	18	-2	2.4*
CC(C)N(CCNc1nc(Nc2ccc(-n3ccnc3)cc2)nc2c1ncn2-c1ccsc1)C(C)C	1	15	51*	0
COc1cc(OC)cc(C(=O)N2CCN(c3cc(Cl)ccc3C)CC2)c1	0	12	54*	0
CCC1CCc2c(sc(NC(=O)CCc3ccccc3)c2C(N)=O)C1 (stereo unspecified)	-1	17	23	0
O=C(NC(=S)Nc1nc2ccccc2s1)c1ccccc1Cl	-10	0	70*	0
COc1ccc(CCNC(=O)c2cnc(Nc3ccc(N4CCOCC4)cc3)s2)cc1	3	-1	-13	0
COc1cccc(CN2CCN(CC3=NS(=O)(=O)c4ccccc4N3)CC2)c1	-2	20	0	0
O=C(Nc1ccc(Cl)cc1)C(=S)N1CCCCC1	-1	2	-15	0
O=C(CCc1nnc(Cc2cccc(C(F)(F)F)c2)o1)NCCCn1ccnc1	1	-6	2	0
COc1ccc(OC)c(C2/C(=C(\O)c3ccc(C)cc3)C(=O)C(=O)N2CC(C)C)c1 (stereo unspecified)	-1	4	0	0
O=C1C=C(Nc2ccc(Cl)cc2Cl)CC(c2ccco2)C1 (stereo unspecified)	-1	39	39*	0
SMILES	GPR151 activ	MITF inh	TEAD-YAP block	FBW7 act
CCN(C1CCCCC1)S(=O)(=O)c1ccc(C(=O)Nc2ccc(F)cc2)cc1	1	-1	33*	0
CCOc1ccc(N=C(NN)c2ccc3ccccc3n2)cc1	2	2	94*	0
CCOc1cc(C(=O)NCCOC)cc(Cl)c1OCc1ccccc1	0	15	13	0
O=C(Nc1ccc(F)c(F)c1)c1ccc(Cl)c([N+](=O)[O-])c1	-1	22	18	0
Oc1c(C(c2ccncc2)N2CCCC2)ccc2cccnc12 (stereo unspecified)	0	76*	12	0
COc1ccccc1N1CCN(C(=O)CS(=O)(=O)Cc2ccccc2)CC1	-1	-1	-3	0
CC1CCCCC1NC(=O)c1ccc(Sc2ccc(F)cc2)c([N+](=O)[O-])c1 (stereo unspecified)	-1	17	-1	0
CCOc1ccc(Nc2nc(Nc3ccc(NC(C)=O)cc3)nc(C)c2[N+](=O)[O-])cc1	-1	-3	44*	0
CC(=O)c1cccc(Nc2nc(-c3ccc(C(C)(C)C)cc3)nc3ccccc23)c1	2	1	59*	0
O=C(Nc1nncs1)c1ncoc1-c1cccs1	-1	-16	8	0
O=C(N/N=C/c1cccc(O)c1)/C(=C\c1ccc2c(c1)OCO2)NC(=O)c1ccccc1	1	-5	8	0
Nc1ccc2oc(-c3ccc(O)c(Br)c3)nc2c1	-10	1	59*	0
CCC(CO)Nc1ccc2ncc(-c3ccc(OC)cc3)n2n1 (stereo unspecified)	0	16	16	1
CCCOCCOC(=O)c1[nH]c2c(c1C)C(=O)CC(c1cccs1)C2 (stereo unspecified)	0	17	56*	0
Cc1c(C(=O)Nc2ccc(F)cc2F)sc2ncn(Cc3ccccc3F)c(=O)c12	0	-6	1	0
Cc1n[nH]c(=O)nc1N/N=C/c1ccc(N(C)C)cc1	-7	10	55*	0
O=C(O)c1ccc(NC2=C/C(=N/S(=O)(=O)c3ccccc3)c3ccccc3C2=O)cc1	-3	9	0	0
COc1ccc2[nH]c(C)c(CN(C)C)c(=O)c2c1	0	-3	15	0
Cn1cc(-c2nc(Nc3ccc(-n4cnc(N5CCC(O)CC5)n4)cc3)ncc2Cl)cn1	-1	24	72*	0
O=C(CCc1nnc(-c2ccccc2)o1)NCc1nc2ccccc2s1	-1	-1	-4	0
Cc1ccc(NC(=O)O/N=C\c2ccc(N(C)C)cc2)cc1	1	-21	34*	0
CCN(c1ccc(C)c(C)c1)S(=O)(=O)c1ccc2c(c1)oc(=O)n2C	-1	6	16	0
CCOC(=O)c1[nH]c2c(c1C)C(=O)CC(c1cc(OC)ccc1OC)C2 (stereo unspecified)	1	7	44*	0
Cc1ccccc1NC(=O)CCC(=O)N1N=C(c2ccc(Br)cc2)CC1c1ccc(Br)cc1 (stereo unspecified)	-1	1	5	0
COC(=O)C1=CN(CCc2ccccc2)C=C(C(=O)OC)C1c1cc(OC)c(OC)c(OC)c1	-1	11	2	2.6*
SMILES	GPR151 activ	MITF inh	TEAD-YAP block	FBW7 act
CC1=C(C(=O)Nc2ccc(Cl)cc2)C(c2ccc(O)cc2)NC(=S)N1 (stereo unspecified)	0	5	17	0
O=C(Nc1cccc(NC(=O)c2ccc([N+](=O)[O-])cc2[N+](=O)[O-])c1)c1ccccc1	0	9	-15	0
O=C(NCc1ccco1)c1ccc(Br)cc1	2	14	2	0
FC(F)(F)COc1nc(N2CCOCC2)nc(N2CCN(C34CC5CC(CC(C5)C3)C4)CC2)n1	0	-14	-2	0
CCOc1cc(C2C(C#N)=C(N)Oc3cc4c(cc32)OCO4)cc(Br)c1OC (stereo unspecified)	1	5	57*	0
c1cncc(CNc2ncnc3nc(Nc4ccc5ncccc5c4)[nH]c23)c1	-2	-3	38*	0
CCOC(=O)c1[nH]c2ccc(OC)cc2c1NC(=O)CN(CC)CC	1	5	7	0
